# Records with an inconclusive call do not appear. A call without a number means that no potency is given here. A number with no mark means an inactive call. The source made the active and inactive calls. The call rests on the fitted dose curve; in most records, active means well fitted inhibition curve with a large enough effect; inconclusive means small, poorly fitted or top-dose-only effect; inactive means flat fitted curve, though single readings scatter.
# Tests used:
# [1] = biological target: Phospholipid hydroperoxide glutathione peroxidase GPX4 (Homo sapiens) (UniProt P36969); assay: Primary qHTS Assay for Inhibitors of Recombinant Selenoprotein Glutathione Peroxidase 4 (GPX4) (AID 1845192); further: nearly all actives have a fitted effect of over 65% in size
# Procedure, shortened: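 GR-coupled readout: 100 nM GR, 1 mM GSH, 0.5 mM NADPH; NADPH fluorescence (ex 340/em 450 nm) read at t=0 and after 15 min RT. GPX4 200 nM, preincubated 30 min with compound; substrate 0.5 mM CHP.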
# [2] = qHTS profiling for inhibitors of Plasmodium falciparum proliferation (AID 504749); further: nearly all actives have a fitted effect of over 60% in size; further: potency means the concentration at half of the fitted maximal effect; details: P. falciparum in erythrocytes, SYBR Green DNA, 72 h
# Procedure, shortened: (§1)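 P. falciparum-infected erythrocytes (0.3% parasitemia, 2.5% hematocrit final) were exposed to compounds for 72 h at 37 C in 5% CO2, then lysed with SYBR Green buffer overnight at room temperature; parasite DNA fluorescence was normalized to artemisinin and DMSO controls.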
# 3D7 = assay: as above; details: P. falciparum in erythrocytes, SYBR Green DNA, 72 h; series mostly up to 28.7 µM
# Procedure, shortened: as §1
# 7G8 = assay: as above; details: P. falciparum in erythrocytes, SYBR Green DNA, 72 h; series mostly up to 28.7 µM
# Procedure, shortened: as §1
# [3] = at 28.7 µM (top of the series), parasite line A
# [4] = at 28.7 µM (top of the series), parasite line B
# [5] = at 12.8 µM (top of the series), parasite line A
# [6] = at 12.8 µM (top of the series), parasite line B
# Chain of Phospholipid hydroperoxide glutathione peroxidase GPX4 (Homo sapiens) (P36969 whole entry, looked up): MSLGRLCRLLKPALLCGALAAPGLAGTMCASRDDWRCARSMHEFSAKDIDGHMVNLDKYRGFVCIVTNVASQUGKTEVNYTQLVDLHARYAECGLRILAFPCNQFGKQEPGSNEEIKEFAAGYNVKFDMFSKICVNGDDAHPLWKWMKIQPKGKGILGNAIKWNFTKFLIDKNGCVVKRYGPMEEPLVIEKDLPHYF
smiles,measurement,setting,value
O=C(O)P(=O)(O)O,Potency,[1],inactive
same,"activity, negative = inhibition",[2]; [3],3.96%
same,"activity, negative = inhibition",[2]; [4],-2.94%
same,Potency,3D7,inactive
same,Potency,7G8,inactive
CCOc1ccccc1OCCN[C@H](C)Cc1ccc(OC)c(S(N)(=O)=O)c1,Potency,[1],inactive
same,"activity, negative = inhibition",[2]; [3],7.23%
same,"activity, negative = inhibition",[2]; [4],1.02%
same,Potency,3D7,inactive
same,Potency,7G8,inactive
CCOc1ccc(NC(C)=O)cc1,Potency,[1],inactive
same,"activity, negative = inhibition",[2]; [3],-9.23%
same,"activity, negative = inhibition",[2]; [4],8.77%
same,Potency,3D7,inactive
same,Potency,7G8,inactive
NCCNC(=O)c1ccc(Cl)cn1,Potency,[1],inactive
same,"activity, negative = inhibition",[2]; [3],-3.24%
same,"activity, negative = inhibition",[2]; [4],-5.67%
same,Potency,3D7,inactive
same,Potency,7G8,inactive
COc1cc(NS(=O)(=O)c2ccc(N)cc2)ncn1,Potency,[1],inactive
same,"activity, negative = inhibition",[2]; [5],3.14%
same,"activity, negative = inhibition",[2]; [6],1.14%
same,Potency,3D7,inactive
same,Potency,7G8,inactive
CCC1Nc2cc(Cl)c(S(N)(=O)=O)cc2S(=O)(=O)N1 (configuration not stated),Potency,[1],inactive
same,"activity, negative = inhibition",[2]; [3],11%
same,"activity, negative = inhibition",[2]; [4],6.74%
same,Potency,3D7,inactive
same,Potency,7G8,inactive
c1ccc(-c2nc[nH]c2-c2ccccc2)cc1,Potency,[1],inactive
same,"activity, negative = inhibition",[2]; [3],7.29%
same,"activity, negative = inhibition",[2]; [4],-4.58%
same,Potency,3D7,inactive
same,Potency,7G8,inactive
CCCN(CCC)S(=O)(=O)c1ccc(C(=O)O)cc1,Potency,[1],inactive
same,"activity, negative = inhibition",[2]; [3],12.1%
same,"activity, negative = inhibition",[2]; [4],6%
same,Potency,3D7,inactive
same,Potency,7G8,inactive
c1ccc(CC2=NCCN2)cc1,Potency,[1],inactive
same,"activity, negative = inhibition",[2]; [5],-1.06%
same,"activity, negative = inhibition",[2]; [6],-2.59%
same,Potency,3D7,inactive
same,Potency,7G8,inactive
O=C(O)CCC(=O)Nc1ccc(S(=O)(=O)Nc2nccs2)cc1,Potency,[1],inactive
same,"activity, negative = inhibition",[2]; [5],14.2%
same,"activity, negative = inhibition",[2]; [6],11.7%
same,Potency,3D7,inactive
same,Potency,7G8,inactive
CCOC(=O)[C@H](CCc1ccccc1)N[C@@H](C)C(=O)N1[C@H](C(=O)O)C[C@H]2CCCC[C@@H]21,Potency,[1],inactive
same,"activity, negative = inhibition",[2]; [3],8.44%
same,"activity, negative = inhibition",[2]; [4],4.83%
same,Potency,3D7,inactive
same,Potency,7G8,inactive
Nc1ccc(S(=O)(=O)Nc2cnc3ccccc3n2)cc1,Potency,[1],inactive
same,"activity, negative = inhibition",[2]; [3],-3.4%
same,"activity, negative = inhibition",[2]; [4],-11.6%
same,Potency,3D7,inactive
same,Potency,7G8,inactive
Cc1ccc(O)c([C@H](CCN(C(C)C)C(C)C)c2ccccc2)c1,Potency,[1],inactive
same,Potency,[2]; parasite line A,7.08 µM (active)
same,Potency,[2]; parasite line B,3.98 µM (active)
same,Potency,3D7,6.31 µM (active)
same,Potency,7G8,1 µM (active)
CC(=O)Nc1ccc(OC(=O)c2ccccc2OC(C)=O)cc1,Potency,[1],inactive
same,"activity, negative = inhibition",[2]; [3],-24.5%
same,"activity, negative = inhibition",[2]; [4],5.15%
same,Potency,3D7,inactive
same,Potency,7G8,inactive
CCOc1cc(OCC)c(C(=O)CCC(=O)O)cc1OCC,Potency,[1],inactive
same,"activity, negative = inhibition",[2]; [3],5.68%
same,"activity, negative = inhibition",[2]; [4],1.04%
same,Potency,3D7,inactive
same,Potency,7G8,inactive
CN(CCCN1c2ccccc2CCc2ccccc21)CC(=O)c1ccc(Cl)cc1,Potency,[1],inactive
same,Potency,7G8,1.41 µM (active)
CC(=O)O[C@]1(C(C)=O)CC[C@H]2[C@@H]3C=C(Cl)C4=CC(=O)CC[C@]4(C)[C@H]3CC[C@@]21C,Potency,[1],inactive
same,Potency,[2]; parasite line A,12.6 µM (active)
same,Potency,7G8,11.2 µM (active)
COC(=O)C(c1ccccc1Cl)N1CCc2sccc2C1 (configuration not stated),Potency,[1],inactive
same,Potency,7G8,10 µM (active)
FC(F)(F)C(F)(F)C(F)(F)C(F)(F)C(F)(F)C(F)(F)C(F)(F)C(F)(F)Br,Potency,[1],inactive
same,"activity, negative = inhibition",[2]; [3],2.77%
same,"activity, negative = inhibition",[2]; [4],-1.15%
same,Potency,3D7,inactive
same,Potency,7G8,inactive
CN1CCC[C@@H]1CCO[C@](C)(c1ccccc1)c1ccc(Cl)cc1,Potency,[1],inactive
same,"activity, negative = inhibition",[2]; [4],-15.8%
same,Potency,3D7,inactive
same,Potency,7G8,10 µM (active)
CC1CCc2c(N3CCC(O)CC3)c(F)cc3c(=O)c(C(=O)O)cn1c23 (configuration not stated),Potency,[1],inactive
same,"activity, negative = inhibition",[2]; [3],-29.3%
same,"activity, negative = inhibition",[2]; [4],-19.8%
same,Potency,7G8,11.2 µM (active)
CN(C)CCOC(c1ccc(Cl)cc1)c1ccccn1 (configuration not stated),Potency,[1],inactive
same,"activity, negative = inhibition",[2]; [3],5.62%
same,Potency,3D7,inactive
COc1cc(C(=O)NCc2ccc(OCCN(C)C)cc2)cc(OC)c1OC,Potency,[1],inactive
same,"activity, negative = inhibition",[2]; [5],-2.54%
same,"activity, negative = inhibition",[2]; [6],-4.52%
same,Potency,3D7,inactive
same,Potency,7G8,inactive
CCCN(CCc1cccs1)[C@H]1CCc2c(O)cccc2C1,Potency,[1],inactive
same,Potency,[2]; parasite line B,4.47 µM (active)
same,Potency,3D7,14.1 µM (active)
same,Potency,7G8,1 µM (active)
CN(C)C(=O)Nc1ccc(Cl)c(Cl)c1,"activity, negative = inhibition",[2]; [3],-1.54%
same,"activity, negative = inhibition",[2]; [4],-6.86%
CC(=O)Nc1ccc(S(=O)(=O)Nc2ccc([N+](=O)[O-])cc2)cc1,Potency,[1],inactive
same,"activity, negative = inhibition",[2]; [3],-0.674%
same,"activity, negative = inhibition",[2]; [4],0.755%
same,Potency,3D7,inactive
same,Potency,7G8,inactive
CC(C)(C)NC[C@H](O)COc1nsnc1N1CCOCC1,Potency,[1],inactive
same,Potency,3D7,6.31 µM (active)
same,Potency,7G8,0.631 µM (active)
C=C[C@@]1(C)CC(=O)[C@]2(O)[C@@]3(C)[C@@H](O)CCC(C)(C)[C@@H]3[C@H](O)[C@H](OC(C)=O)[C@@]2(C)O1,"activity, negative = inhibition",[2]; [3],-7.28%
same,"activity, negative = inhibition",[2]; [4],2.74%
same,Potency,3D7,inactive
Oc1ccc(Cl)cc1Cc1cc(Cl)ccc1O,Potency,[1],inactive
same,Potency,[2]; parasite line B,11.2 µM (active)
same,Potency,3D7,inactive
same,Potency,7G8,11.2 µM (active)
Cl/C(=C\n1cncn1)c1ccc(Cl)cc1Cl,"activity, negative = inhibition",[2]; [3],10.9%
same,"activity, negative = inhibition",[2]; [4],7.76%
same,Potency,3D7,inactive
Nc1ccc(C(=O)NCC(=O)O)cc1,Potency,[1],inactive
same,"activity, negative = inhibition",[2]; [5],7.06%
same,"activity, negative = inhibition",[2]; [6],8.58%
same,Potency,3D7,inactive
same,Potency,7G8,inactive
